This is part of a sample that, as a whole, favours compounds with a hit. Of some 79,000 tested, about 15% had one in any assay. Values without a mark were called inactive. Calls of active or inactive are those of the source. No stated cut-off is given here; in the data, active means growth inhibition above about 70%; inactive means the rest.
Key:
[1] = NCI Yeast Anticancer Drug Screen. Data for the rad50 strain (AID 155);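 further: 0% = growth of vehicle-only cultures of the same strain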; conditions: S. cerevisiae rad50 strain growth inhibition, stronger effect = higher value
How it was run: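 Inhibition values express reduced yeast growth in compound-treated cultures relative to vehicle-treated controls.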

[2] = NCI Yeast Anticancer Drug Screen. Data for the mec2-1 strain (AID 157); conditions: S. cerevisiae mec2-1 strain, stronger effect = higher value
How it was run: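 Vehicle-treated cultures served as reference for growth inhibition of compound-exposed mec2-1 yeast.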

[3] = NCI Yeast Anticancer Drug Screen. Data for the sgs1 mgt1 strain (AID 161);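 further: 0% = growth of cultures given vehicle only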; conditions: S. cerevisiae sgs1 mgt1 strain, stronger effect = higher value
How it was run: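 Mutant yeast exposed to compound; growth scored against vehicle-only wells.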

[4] = NCI Yeast Anticancer Drug Screen. Data for the cln2 rad14 strain (AID 165);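 further: 0% = growth equal to vehicle treated cultures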; conditions: S. cerevisiae cln2 rad14 strain, stronger effect = higher value
How it was run: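 Each compound was tested on cln2 rad14 yeast. Inhibition of growth was calculated against vehicle-exposed controls.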

[5] = NCI Yeast Anticancer Drug Screen. Data for the bub3 strain (AID 167); conditions: S. cerevisiae bub3 mutant strain, stronger effect = higher value
How it was run: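 Steps: expose the mutant yeast strain to compound; grow alongside vehicle-treated cultures; measure growth; express inhibition against the vehicle cultures.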

[6] = NCI Yeast Anticancer Drug Screen. Data for the mlh1 rad18 strain (AID 175); conditions: S. cerevisiae mlh1 rad18 strain growth inhibition, stronger effect = higher value
How it was run: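 Vehicle-treated cultures served as the reference for growth inhibition in a yeast strain carrying DNA damage repair alterations exposed to each compound.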

[7] = at 5.0 µM (retest, dose inferred, filed as 0.5)
[8] = at 50.0 µM (retest, dose inferred, filed as 5.0)

CCCCN(CCCC)CC(O)c1cc(-c2ccc(Cl)cc2)nc2c(-c3ccccc3)cccc12 (centres undefined)
growth inhibition [1, 7]: -1%
growth inhibition [1, 8]: 30%
growth inhibition ([1]; at 50.0 µM): 52.8%
growth inhibition [2, 7]: -5%
growth inhibition [2, 8]: 13%
growth inhibition ([2]; at 50.0 µM): 36.3%
growth inhibition [3, 7]: 0%
growth inhibition [3, 8]: 54%
growth inhibition ([3]; at 50.0 µM): 80.8% (active)
growth inhibition [4, 7]: -7%
growth inhibition [4, 8]: 22%
growth inhibition ([4]; at 50.0 µM): 13.8%
growth inhibition [5, 7]: -4%
growth inhibition [5, 8]: 24%
growth inhibition ([5]; at 50.0 µM): 8.15%
growth inhibition [6, 7]: 0%
growth inhibition [6, 8]: 39%
growth inhibition ([6]; at 50.0 µM): 66.7%

[Pt].c1ccc(P(CCP(CCP(c2ccccc2)c2ccccc2)CCP(c2ccccc2)c2ccccc2)c2ccccc2)cc1
growth inhibition [1, 7]: 6%
growth inhibition [1, 8]: 83% (active)
growth inhibition ([1]; at 50.0 µM): 71.2% (active)
growth inhibition [2, 7]: 36%
growth inhibition [2, 8]: 91% (active)
growth inhibition ([2]; at 50.0 µM): 84.2% (active)
growth inhibition [3, 7]: 19%
growth inhibition [3, 8]: 89% (active)
growth inhibition ([3]; at 50.0 µM): 80% (active)
growth inhibition [4, 7]: 6%
growth inhibition [4, 8]: 91% (active)
growth inhibition ([4]; at 50.0 µM): 78% (active)
growth inhibition [5, 7]: 0%
growth inhibition [5, 8]: 92% (active)
growth inhibition ([5]; at 50.0 µM): 80.2% (active)
growth inhibition [6, 7]: 17%
growth inhibition [6, 8]: 89% (active)
growth inhibition ([6]; at 50.0 µM): 79% (active)

N#CC(C(=O)C(N)=O)c1ccc(Cl)cc1Cl (centres undefined)
growth inhibition [1, 7]: 0%
growth inhibition [1, 8]: -2%
growth inhibition ([1]; at 50.0 µM): 82.2% (active)
growth inhibition [2, 7]: 1%
growth inhibition [2, 8]: 6%
growth inhibition ([2]; at 50.0 µM): 99.6% (active)
growth inhibition [3, 7]: 1%
growth inhibition [3, 8]: 0%
growth inhibition ([3]; at 50.0 µM): 99.6% (active)
growth inhibition [4, 7]: -4%
growth inhibition [4, 8]: 8%
growth inhibition ([4]; at 50.0 µM): 91.3% (active)
growth inhibition [5, 7]: -1%
growth inhibition [5, 8]: 21%
growth inhibition ([5]; at 50.0 µM): 96.6% (active)
growth inhibition [6, 7]: -3%
growth inhibition [6, 8]: 2%
growth inhibition ([6]; at 50.0 µM): 99.2% (active)

O=S(=O)(OCC#CCOS(=O)(=O)c1ccc(Cl)c(Cl)c1)c1ccc(Cl)c(Cl)c1
growth inhibition [1, 7]: -1%
growth inhibition [1, 8]: 32%
growth inhibition ([1]; at 50.0 µM): 28.8%
growth inhibition [2, 7]: -1%
growth inhibition [2, 8]: 41%
growth inhibition ([2]; at 50.0 µM): 44%
growth inhibition [3, 7]: -6%
growth inhibition [3, 8]: 63%
growth inhibition ([3]; at 50.0 µM): 54.7%
growth inhibition [4, 7]: 1%
growth inhibition [4, 8]: 8%
growth inhibition ([4]; at 50.0 µM): 75.2% (active)
growth inhibition [5, 7]: -4%
growth inhibition [5, 8]: 32%
growth inhibition ([5]; at 50.0 µM): 35.3%
growth inhibition [6, 7]: 7%
growth inhibition [6, 8]: 37%
growth inhibition ([6]; at 50.0 µM): 48.2%

CC(=O)N(C1=C(Cl)C(=O)c2ccccc2C1=O)c1ccc(F)cc1
growth inhibition [1, 7]: 28%
growth inhibition [1, 8]: 99% (active)
growth inhibition ([1]; at 50.0 µM): 98.8% (active)
growth inhibition [2, 7]: 39%
growth inhibition [2, 8]: 98% (active)
growth inhibition ([2]; at 50.0 µM): 99.3% (active)
growth inhibition [3, 7]: 35%
growth inhibition [3, 8]: 99% (active)
growth inhibition ([3]; at 50.0 µM): 99.4% (active)
growth inhibition [4, 7]: 13%
growth inhibition [4, 8]: 98% (active)
growth inhibition ([4]; at 50.0 µM): 94.4% (active)
growth inhibition [5, 7]: 57%
growth inhibition [5, 8]: 99% (active)
growth inhibition ([5]; at 50.0 µM): 97.4% (active)
growth inhibition [6, 7]: 39%
growth inhibition [6, 8]: 99% (active)
growth inhibition ([6]; at 50.0 µM): 99.4% (active)

O=Cc1c(I)cc(I)c(O)c1I
growth inhibition [1, 7]: 45%
growth inhibition [1, 8]: 88% (active)
growth inhibition ([1]; at 50.0 µM): 98.6% (active)
growth inhibition [2, 7]: 46%
growth inhibition [2, 8]: 99% (active)
growth inhibition ([2]; at 50.0 µM): 98.7% (active)
growth inhibition [3, 7]: 79% (active)
growth inhibition [3, 8]: 100% (active)
growth inhibition ([3]; at 50.0 µM): 97.9% (active)
growth inhibition [4, 7]: 42%
growth inhibition [4, 8]: 97% (active)
growth inhibition ([4]; at 50.0 µM): 95.1% (active)
growth inhibition [5, 7]: 44%
growth inhibition [5, 8]: 67%
growth inhibition ([5]; at 50.0 µM): 96.8% (active)
growth inhibition [6, 7]: 56%
growth inhibition [6, 8]: 97% (active)
growth inhibition ([6]; at 50.0 µM): 97.3% (active)

[O-]/[N+]1=[N+](\[O-])c2ccccc2CCc2ccccc21
growth inhibition [1, 7]: -1%
growth inhibition [1, 8]: -4%
growth inhibition ([1]; at 50.0 µM): 3.8%
growth inhibition [2, 7]: -1%
growth inhibition [2, 8]: 1%
growth inhibition ([2]; at 50.0 µM): -4.65%
growth inhibition [3, 7]: 4%
growth inhibition [3, 8]: 1%
growth inhibition ([3]; at 50.0 µM): 40.1%
growth inhibition [4, 7]: -1%
growth inhibition [4, 8]: -4%
growth inhibition ([4]; at 50.0 µM): 1%
growth inhibition [5, 7]: -1%
growth inhibition [5, 8]: 0%
growth inhibition ([5]; at 50.0 µM): 15.4%
growth inhibition [6, 7]: -3%
growth inhibition [6, 8]: 3%
growth inhibition ([6]; at 50.0 µM): 1.6%

CCSC(=Nc1nc2ccc(NC(C)=O)cc2s1)SCC
growth inhibition [1, 7]: 5%
growth inhibition [1, 8]: 96% (active)
growth inhibition ([1]; at 50.0 µM): 97.2% (active)
growth inhibition [2, 7]: -3%
growth inhibition [2, 8]: 97% (active)
growth inhibition ([2]; at 50.0 µM): 98% (active)
growth inhibition [3, 7]: -1%
growth inhibition [3, 8]: 97% (active)
growth inhibition ([3]; at 50.0 µM): 98.5% (active)
growth inhibition [4, 7]: -3%
growth inhibition [4, 8]: 83% (active)
growth inhibition ([4]; at 50.0 µM): 96.5% (active)
growth inhibition [5, 7]: -2%
growth inhibition [5, 8]: 94% (active)
growth inhibition ([5]; at 50.0 µM): 96% (active)
growth inhibition [6, 7]: -2%
growth inhibition [6, 8]: 96% (active)
growth inhibition ([6]; at 50.0 µM): 97.5% (active)

CN(Cc1cnc2nc(N)nc(N)c2n1)c1ccc(C(=O)NC(CCC(=O)O)C(=O)O)c(Cl)c1Cl (centres undefined)
growth inhibition [1, 7]: -4%
growth inhibition [1, 8]: 79% (active)
growth inhibition ([1]; at 50.0 µM): 94.2% (active)
growth inhibition [2, 7]: 41%
growth inhibition [2, 8]: 98% (active)
growth inhibition ([2]; at 50.0 µM): 98.2% (active)
growth inhibition [3, 7]: -5%
growth inhibition [3, 8]: 55%
growth inhibition ([3]; at 50.0 µM): 85.5% (active)
growth inhibition [4, 7]: -8%
growth inhibition [4, 8]: -13%
growth inhibition ([4]; at 50.0 µM): -11.2%
growth inhibition [5, 7]: -21%
growth inhibition [5, 8]: 64%
growth inhibition ([5]; at 50.0 µM): 77.5% (active)
growth inhibition [6, 7]: 13%
growth inhibition [6, 8]: 82% (active)
growth inhibition ([6]; at 50.0 µM): 88.2% (active)

O=C1C2=C(CCCC2)C(=O)c2ccccc21
growth inhibition [1, 7]: 6%
growth inhibition [1, 8]: 76% (active)
growth inhibition ([1]; at 50.0 µM): 25.4%
growth inhibition [2, 7]: 8%
growth inhibition [2, 8]: 79% (active)
growth inhibition ([2]; at 50.0 µM): 13.7%
growth inhibition [3, 7]: 11%
growth inhibition [3, 8]: 71% (active)
growth inhibition ([3]; at 50.0 µM): 28%
growth inhibition [4, 7]: 3%
growth inhibition [4, 8]: 15%
growth inhibition ([4]; at 50.0 µM): -30.5%
growth inhibition [5, 7]: 35%
growth inhibition [5, 8]: 79% (active)
growth inhibition ([5]; at 50.0 µM): 60.4%
growth inhibition [6, 7]: 7%
growth inhibition [6, 8]: 43%
growth inhibition ([6]; at 50.0 µM): 68.5%

CCOC(=O)/C(=C\c1cccc(Br)c1)C(C)=O
growth inhibition [1, 7]: 47%
growth inhibition [1, 8]: 100% (active)
growth inhibition ([1]; at 50.0 µM): 92.8% (active)
growth inhibition [2, 7]: 51%
growth inhibition [2, 8]: 99% (active)
growth inhibition ([2]; at 50.0 µM): 94.9% (active)
growth inhibition [3, 7]: 47%
growth inhibition [3, 8]: 99% (active)
growth inhibition ([3]; at 50.0 µM): 93.1% (active)
growth inhibition [4, 7]: 45%
growth inhibition [4, 8]: 99% (active)
growth inhibition ([4]; at 50.0 µM): 92.9% (active)
growth inhibition [5, 7]: 87% (active)
growth inhibition [5, 8]: 100% (active)
growth inhibition ([5]; at 50.0 µM): 92.7% (active)
growth inhibition [6, 7]: 82% (active)
growth inhibition [6, 8]: 100% (active)
growth inhibition ([6]; at 50.0 µM): 92.5% (active)

NC(=S)n1nc(-c2ccccc2)c(N=Nc2ccccc2Cl)c1-c1ccccc1
growth inhibition [1, 7]: 3%
growth inhibition [1, 8]: 84% (active)
growth inhibition ([1]; at 50.0 µM): 94.8% (active)
growth inhibition [2, 7]: 0%
growth inhibition [2, 8]: 58%
growth inhibition ([2]; at 50.0 µM): 55.5%
growth inhibition [3, 7]: 1%
growth inhibition [3, 8]: 83% (active)
growth inhibition ([3]; at 50.0 µM): 72.9% (active)
growth inhibition [4, 7]: 21%
growth inhibition [4, 8]: 92% (active)
growth inhibition ([4]; at 50.0 µM): 73.9% (active)
growth inhibition [5, 7]: 16%
growth inhibition [5, 8]: 92% (active)
growth inhibition ([5]; at 50.0 µM): 93.7% (active)
growth inhibition [6, 7]: 2%
growth inhibition [6, 8]: 71% (active)
growth inhibition ([6]; at 50.0 µM): 90.6% (active)

CCCCCOC(=S)SSSC(=S)OCCCCC
growth inhibition [1, 7]: -38%
growth inhibition [1, 8]: 96% (active)
growth inhibition ([1]; at 50.0 µM): 8.65%
growth inhibition [2, 7]: 44%
growth inhibition [2, 8]: 99% (active)
growth inhibition ([2]; at 50.0 µM): 4.7%
growth inhibition [3, 7]: 6%
growth inhibition [3, 8]: 97% (active)
growth inhibition ([3]; at 50.0 µM): 22.1%
growth inhibition [4, 7]: -13%
growth inhibition [4, 8]: 66%
growth inhibition ([4]; at 50.0 µM): -0.1%
growth inhibition [5, 7]: 0%
growth inhibition [5, 8]: 98% (active)
growth inhibition ([5]; at 50.0 µM): 28.2%
growth inhibition [6, 7]: 16%
growth inhibition [6, 8]: 97% (active)
growth inhibition ([6]; at 50.0 µM): 21.9%
